FLuc modulator: qHTS profiling assay for firefly luciferase inhibitor/activator using purifed enzyme and Km concentrations of substrates (counterscreen for miR-21 project); Potency, µM (titrated, usually from 57.5 µM), for the others: at the top dose activity change, negative = inhibition, hits mostly inhibitors; AID 588342, 2011; 360,000 compounds, 6.9% hits; purified FLuc, Km substrates, luminescence inhibition;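 note: plate controls were vehicle for no effect and reference inhibitor for full effect; nearly all actives have a fitted effect of over 55% in size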
Target sequence (P08659 whole entry, looked up): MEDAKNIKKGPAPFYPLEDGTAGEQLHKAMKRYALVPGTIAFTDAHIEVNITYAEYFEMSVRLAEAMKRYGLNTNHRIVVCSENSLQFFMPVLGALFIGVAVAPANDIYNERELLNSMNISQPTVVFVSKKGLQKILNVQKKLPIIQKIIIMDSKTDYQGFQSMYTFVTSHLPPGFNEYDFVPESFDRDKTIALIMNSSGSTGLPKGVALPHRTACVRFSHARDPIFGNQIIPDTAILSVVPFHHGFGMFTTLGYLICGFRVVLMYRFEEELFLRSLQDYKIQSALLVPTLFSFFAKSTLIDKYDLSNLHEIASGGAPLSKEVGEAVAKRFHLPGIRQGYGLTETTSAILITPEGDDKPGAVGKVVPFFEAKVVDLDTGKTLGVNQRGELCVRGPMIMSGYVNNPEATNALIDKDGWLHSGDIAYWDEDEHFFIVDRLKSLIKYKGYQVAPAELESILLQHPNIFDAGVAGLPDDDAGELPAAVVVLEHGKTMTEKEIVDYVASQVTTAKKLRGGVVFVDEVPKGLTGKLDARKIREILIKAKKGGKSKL
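Biochemical qHTS of compounds, final roughly 60 µM downward over six points, against 10 nM purified firefly luciferase using Km concentrations of substrates (10 uM D-luciferin, 10 uM ATP) in Tris acetate pH 7.5 buffer; luminescence output.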
NPC1 promoter act: qHTS Assay for NPC1 Promoter Activators. 320,000 compounds, 2.4% hits. Potency, µM (top dose mostly 9.22 µM), without a hit: top-dose activation, usual class: activators. Huh7 NPC1 promoter luciferase reporter, 24 h; note: % of control where 0% means no effect; nearly all actives have a fitted effect of over 60% in size
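Compounds in DMSO were transferred onto Huh7 NPC1-luciferase reporter cells pre-incubated 2 h; after 24 h at 37 °C, Amplite reagent was dispensed and luminescence recorded 10 min later.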
SMN2 splice enh: qHTS Assay for Enhancers of SMN2 Splice Variant Expression; HEK293 SMN2-luciferase splicing reporter, luminescence, 30-36 h; Potency, µM (titrated, usually from 46.1 µM), for the others: at the highest dose activity change, positive = activation, hits mostly activators; 210,000 compounds, 2.8% hits; AID 1458, 2008; note: % of control where 0% means no effect; nearly all actives have a fitted effect of over 55% in size
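HEK293 cells carry an SMN2 minigene-luciferase reporter in which exon 7 inclusion puts luciferase in frame. Cells were seeded at 2000 cells/well, attached for 10-12 hours, then exposed to compounds for 30-36 hours at 37C before ONE-Glo luminescence.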
ELG1 genotoxic: qHTS screen for small molecules that induce genotoxicity in human embryonic kidney (HEK293T) cells expressing luciferase-tagged ELG1; HEK293T ELG1-luciferase reporter, luminescence, 16 h; Potency, µM (series often up to 46 µM), for the others: at the highest dose activity change, positive = activation, actives largely listed as activators; 330,000 compounds, 1.3% hits; AID 504466, 2011; note: % of control where 0% means no effect; nearly all actives have a fitted effect of over 60% in size
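Reporter readout depends on ELG1 protein level, which increases with genetic stress. After 16 hr compound exposure at 37 °C, luciferase activity was quantified using ONE-Glo.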
ELG1 DNA repair: qHTS screen for small molecules that inhibit ELG1-dependent DNA repair in human embryonic kidney (HEK293T) cells expressing luciferase-tagged ELG1. HEK293T ELG1-luciferase reporter, luminescence, 16 h; DNA damage induced by 5-fluorouridine. Potency, µM (top dose mostly 46.1 µM), for inactives: at the highest dose activity change, negative = inhibition, most hits filed as inhibitors. AID 504467, 2011. 330,000 compounds, 2.3% hits; note: % is set by controls: 0 for no effect and ±100 for the full control effect; nearly all actives have a fitted effect of over 55% in size
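Overnight (16 hr) co-exposure of 2,000 cells/well to 5-fluorouridine and compound at 37 °C preceded detection. Luciferase was quantified via ONE-Glo luminescence; loss of signal denotes inhibition.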
Rab9 prom act: qHTS Assay for Rab9 Promoter Activators; Huh7 Rab9 promoter-luciferase reporter, luminescence, 24 h; Potency, µM (series often up to 9.22 µM), inactives show at the top dose activation, negative = inhibition, actives largely listed as activators; 320,000 compounds, 2.8% hits; AID 485297, 2010; note: % of control where 0% means no effect; nearly all actives have a fitted effect of over 60% in size
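Promoter activation is measured as luciferase luminescence in Huh7 cells stably transfected with a Rab9 promoter–luciferase construct, following 24 h compound exposure at 37 °C and 10 min reagent incubation at ambient temperature.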
Starred values were filed as active, the others as inactive; ? = inconclusive; / = not tested or not shown; [ ] = another dose, or the depositor's remark. Shown are actives, neighbours in structure and some others; about 9.2% of the full set was active somewhere. Calls come from the whole dose curve; as a rule, active = well fitted curve in the direction sought with a large enough effect; inconclusive = small, poorly fitted or top-dose-only effect, or another doubt; inactive = no such curve, though single readings can be large; an effect the other way counts as inactive or inconclusive. Potency is the fitted concentration of half-maximal effect.

SMILES	FLuc modulator	NPC1 promoter act	SMN2 splice enh	ELG1 genotoxic	ELG1 DNA repair	Rab9 prom act
Cn1c(NCc2ccccc2O)nc2ccccc21	21.3µM*	3.98µM*	?	?	?	2.82µM*
CC(C)=NNc1nc(-c2ccccc2)cs1	19µM*	15.6%	-16.6%	?	?	12.3%
CCS(=O)(=O)c1ccc(-c2csc(-c3ccccc3)n2)c(Cl)c1Cl	23.9µM*	8.2%	-50.2%	20.6µM*	-8.2%	-1.0%
Cc1c(NC(=O)c2ccccc2N)cccc1C(=O)O	9.53µM*	1.26µM*	/	?	?	1.78µM*
Cc1cccc(N2CCN(C(=O)Cn3c(-c4cccs4)cc4ccccc43)CC2)c1C	-7.5%	/	/	/	/	/
c1ccc(Oc2ccc(-c3ccnc4ncnn34)cc2)cc1	-10.9%	-0.9%	1.2%	10.3%	?	-12.0%
Cc1ccc(N2C(=O)C3N=NN(CC(=O)N4N=C(c5ccccc5)CC4c4ccccc4)C3C2=O)cc1 (stereo unspecified)	-9.8%	1.0%	-4.8%	0.1%	20.4%	4.4%
Cc1ccc(-c2cc(C(=O)N/N=C/C(Br)=C/c3ccccc3)n[nH]2)o1	23.9µM*	-3.4%	-2.2%	-2.5%	-27.1%	21.7%
CCCCNc1nc2c(c(=O)n(C)c(=O)n2C)n1CC(O)COc1ccccc1C (stereo unspecified)	5.7%	/	8.9%	/	/	/
Cc1csc(NC(=O)c2nc3nc(C)cc(C)n3n2)n1	21.3µM*	3.55µM*	11.2µM*	?	?	3.98µM*
CN(CCC(=O)Nc1ccc(Cl)cc1)Cc1ccccc1	-8.1%	-1.3%	/	9.9%	?	-4.1%
Cc1c(C)c2cccnc2c2ncccc12	?	-30.8%	/	-11.6%	?	-25.2%
COc1cc(N=Nc2c(O)c3ccccc3[nH]c2=O)c(OC)cc1N=Nc1ccccc1	15.1µM*	3.3%	/	-4.1%	4.6%	-0.9%
CCN(CC)C(=O)c1ccc(C(=O)Nc2ccc(F)cc2)cc1	?	17.3%	/	?	?	?
O=C(N1CCN(c2ccccc2)CC1)C12CC3CC(CC(C3)C1)C2	4.2%	1.8%	-16.8%	-8.7%	0.0%	-0.5%
CN(C)c1ccc(NC(N)=S)cc1	3.9%	1.6%	?	-0.2%	2.7%	-5.6%
COc1ccc(-c2nc(SCC(=O)Nc3ccc4c(c3)OCCO4)c(-c3ccc(F)cc3)[nH]2)cc1OC	6.75µM*	/	15.2%	/	/	/
CCOC(=O)N1CCN(C(=O)CSCc2ccc(Cl)cc2)CC1	5.5%	-4.3%	7.6%	-0.8%	-8.5%	-2.1%
COc1ccc(-c2cc(C(=O)Nc3ccc(C)cc3)no2)cc1	0.1%	/	-18.0%	/	/	/
O=C(CSc1nnc(-c2cccs2)n1Cc1ccco1)Nc1ccc2c(c1)OCO2	0.7%	-1.1%	-20.0%	-4.9%	14.6µM*	-2.4%
Cc1nnc2n(c1=O)N=C(c1ccc(Cl)cc1)CS2	2.3%	1µM*	2µM*	28.9%	?	0.501µM*
Cc1ccc(CSc2nc3cccnc3n2Cc2ccc(C(=O)NCCc3ccccc3)cc2)cc1	0.477µM*	/	/	/	/	/
CC(C)n1cnnc1SCC(=O)Nc1ccc(N2CCCCC2)cc1	6.01µM*	-2.7%	/	?	23.1%	1.9%
Cc1cc(Nc2ccccc2C)nc(-n2nc(C)cc2C)n1	3.8%	/	/	/	/	/
CC(=O)Nc1cccc(NC(=O)c2cc3ccccc3o2)c1	3.38µM*	3.55µM*	11.2µM*	5.8µM*	?	?
SMILES	FLuc modulator	NPC1 promoter act	SMN2 splice enh	ELG1 genotoxic	ELG1 DNA repair	Rab9 prom act
CC(C)NC(=O)COc1ccccc1C#N	-1.2%	-8.9%	-8.5%	8.0%	-11.5%	1.0%
CCN(CC)C(=O)CN1CCN(Cc2ccc3c(c2)OCO3)CC1	-0.5%	-1.2%	/	0.6%	2.6%	-4.1%[1.84 µM]
CC1CCC(C(C)C)C(OC(=O)Cn2c(-c3ccc(Br)cc3)[n+](C)c3ccccc32)C1 (stereo unspecified)	?	-20.8%	-65.4%	-15.2%	13µM*	-14.4%
CCCC1=Nc2cc(C(=O)NCCc3ccccc3)ccc2Sc2ccc(C)cc21	4.4%	/	-13.6%	/	/	/
O=C(/C=C/c1ccccc1Cl)Nc1ccc(Cl)cn1	-6.0%	?	/	?	?	1.12µM*
COc1ccc(-c2cc3ccc(O)cc3oc2=O)cc1	4.78µM*	1.26µM*	/	8.2µM*	?	3.16µM*
O=C(NCCc1ccccc1)c1ccc(Cn2c(SCc3ccccc3)nc3cccnc32)cc1	6.01µM*	/	/	/	/	/
O=C(CSc1ccccn1)Nc1nc2ccccc2s1	?	22.2%	18.8%	?	?	21.4%
CCOC(=O)Cc1csc(NC(=O)c2ccc(C)cc2)n1	10.7µM*	13.9%	/	-3.6%	7.7%	14.0%
COc1cccc(CN(C)C(=O)c2ccc(NC(=O)CC3SC(N4CCCC4)=NC3=O)cc2)c1OC (stereo unspecified)	3.6%	-0.5%	/	2.6%	19.9%	-2.5%
Cc1ccnc(NC(=O)CSc2ccc3c(c2)OCCO3)c1	?	17.6%	/	18.3µM*	?	4.8%
Cc1cc(=O)[nH]c(N/N=C/c2ccccc2C(F)(F)F)n1	-2.5%	-5.7%	-3.3%	5.4%	12.4%	2.5%
CC(=O)Nc1ccc(S(=O)(=O)Nc2nc3ccccc3nc2Nc2cccc(O)c2)cc1	?	-6.3%	/	4.9%	?	-0.1%
CCOc1ccc(-c2n[nH]c(=S)o2)cc1	10.7µM*	-4.3%	17.3%	15.9%	?	19.5%
O=C(c1ccc(Cn2c(=O)[nH]c3ccccc3c2=O)cc1)N1CCN(c2ccc(F)cc2)CC1	0.5%	0.4%	-19.4%	1.6%	18.4µM*	-1.7%
C/C(=N\NC(=O)CSCc1ccccc1Cl)c1cc(O)ccc1O	19µM*	-23.4%	/	?	18.3µM*	-22.1%
CCn1c(SCc2ccc(C#N)cc2)nnc1-c1ccc(S(=O)(=O)N2CCCCC2)cc1	-0.2%	0.1%	-50.1%	-9.0%	10.3µM*	-1.1%
COc1ccc(N=c2cc(-c3ccc(OC)cc3)oc3ccccc23)cc1	2.5%	-1.0%	0.3%	-4.3%	23.1µM*	-4.6%

Compound activity as filed in PubChem BioAssay.
